# PubChem BioAssay (Tox21)
# Results filed as inconclusive are left out. Where a call stands in place of a potency, no number is given. The source made the active and inactive calls. Unless noted, calls follow the shape of the dose curve; as a rule, active = well fitted activation curve with a large enough effect in the repeat runs; inconclusive = weak or mixed curves, or effect the other way; inactive = no such curve, though single readings can be large or run the other way.
# Test: qHTS assay to identify small molecule antagonists of the estrogen related receptor signaling pathway with the pleiotropic PPARgamma coactivator (PGC) from Tox21 10K library (AID 1224841; call rule not given here; also: actives are mostly falling curves and most rising ones were filed inactive; nearly all actives have a fitted effect of over 50% in size; also: potency is read from the fitted curve at half-maximal effect)
# Details: PGC/ERR reporter cell line, ONE-Glo luciferase, 18 h; series mostly up to 92.4 µM
# Procedure, shortened: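 In the PGC/ERR line, DMSO solutions of test chemicals are pin-delivered to 2,000 cells/well six hours after dispensing. Following eighteen hours' incubation, One-Glo reagent is added and luminescence recorded.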
row,SMILES,Potency
1,O=C1CN=C(c2ccccc2)c2cc(Cl)ccc2N1CC1CC1,25.5 µM (active)
2,C(=NC1CCCCC1)=NC1CCCCC1,13.7 µM (active)
3,Clc1ccc(C(OCCN2CCCCC2)c2ccccc2)cc1 (stereo unspecified),inactive
4,Clc1ccc(C2(Cn3cncn3)CC(Br)CO2)c(Cl)c1 (stereo unspecified),24.2 µM (active)
5,COP(=O)(OC)O/C(=C/Cl)c1cc(Cl)c(Cl)cc1Cl,8.13 µM (active)
6,CCOP(=O)(OCC)O/C(=C/Cl)c1ccc(Cl)cc1Cl,2.73 µM (active)
7,O=C(Nc1ccccc1)Nc1cnns1,inactive
8,CCO[C@H]1O[C@@H]2OC3(C)CC[C@H]4[C@H](C)CC[C@@H]([C@H]1C)[C@@]24OO3,0.668 µM (active)
9,CCCCc1c(C)nc(NCC)nc1OS(=O)(=O)N(C)C,48.6 µM (active)
10,NS(=O)(=O)C(F)(F)C(F)(F)C(F)(F)C(F)(F)C(F)(F)C(F)(F)C(F)(F)C(F)(F)F,inactive
11,O=C1NCN(c2ccccc2)C12CCN(CCCOc1ccc(F)cc1)CC2,inactive

# Test: qHTS assay to identify small molecule agonists of the estrogen related receptor signaling pathway with the pleiotropic PPARgamma coactivator (PGC) from Tox21 10K library (AID 1224842); also: nearly all actives have a fitted effect of over 15% in size
# Details: PGC/ERR reporter cell line, luciferase ONE-Glo, 18 h; series mostly up to 92.4 µM
# Procedure, shortened: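 Luminescence from One-Glo (30 min, room temperature) measured after PGC/ERR cells had 18 h at 37 C with pinned compound (23 nL in DMSO). Cells had been seeded at 2,000 per well and pre-incubated 6 h.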
row,SMILES,Potency
1,O=C1CN=C(c2ccccc2)c2cc(Cl)ccc2N1CC1CC1,inactive
2,CC(c1ccc(O)cc1)(c1ccc(O)cc1)c1ccc(O)cc1,inactive
3,CC[C@H]1C[C@H]2[C@@H]3CCC4=CC(=O)CC[C@@H]4[C@H]3CC[C@]2(C)[C@H]1O,inactive
4,CO/C=C(/C(=O)OC)c1ccccc1COc1cccc(C(F)(F)F)n1,inactive
5,O=C(O)C1(c2ccc3c(c2)OC[C@H](Cc2ccc(-c4ccccc4)cc2)[C@H]3O)CCCC1,inactive
6,C(=NC1CCCCC1)=NC1CCCCC1,inactive
7,Clc1ccc(C(OCCN2CCCCC2)c2ccccc2)cc1 (stereo unspecified),inactive
8,Clc1ccc(C2(Cn3cncn3)CC(Br)CO2)c(Cl)c1 (stereo unspecified),inactive
9,CC1(C)CCC(Cc2ccc(Cl)cc2)C1(O)Cn1cncn1 (stereo unspecified),inactive
10,CS/C(C)=N/OC(=O)N(C)SN(C)C(=O)O/N=C(\C)SC,inactive
11,CCCN(CCC)c1c([N+](=O)[O-])cc(S(C)(=O)=O)cc1[N+](=O)[O-],inactive
12,COP(=O)(OC)O/C(=C/Cl)c1cc(Cl)c(Cl)cc1Cl,inactive
13,C=CC[C@]1(O)CC[C@H]2[C@@H]3CCC4=CC(=O)CCC4=C3C=C[C@@]21C,inactive
14,CCOP(=O)(OCC)O/C(=C/Cl)c1ccc(Cl)cc1Cl,inactive
15,O=C(Nc1ccccc1)Nc1cnns1,inactive
16,OC(c1ccc(Cl)cc1)(c1ccc(Cl)cc1)c1cccnc1,inactive
17,CCO[C@H]1O[C@@H]2OC3(C)CC[C@H]4[C@H](C)CC[C@@H]([C@H]1C)[C@@]24OO3,inactive
18,N#Cc1cc(I)c(O)c(I)c1,inactive
19,CCCCc1c(C)nc(NCC)nc1OS(=O)(=O)N(C)C,inactive
20,O=C1NCN(c2ccccc2)C12CCN(CCCOc1ccc(F)cc1)CC2,inactive
